Source: PubChem BioAssay AID1159580 (chemical genetic matrix, 2015)
Hit rate of the full screen: of about 5,500 compounds, about 2,000 (36%) were called active. Not shown: some 18% with an inconclusive outcome. No stated cut-off is given here; in the data, active means normalized growth mostly below about 0.91 (no sharp cut-off); inconclusive means no clear call, values can overlap the other calls; inactive means mostly above about 0.92. Some of the results follow.

Assay: chemical genetic growth profiling, strain panel (AID 1159580);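 further: tested at 20 µM; growth read once vehicle control cultures reached saturation at 30 °C; 1 = growth at the plate median or of vehicle wells; lower values mean less growth of the strain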
Conditions: S. cerevisiae deletion strains, growth OD

Measured: normalized growth

CCCCCCCCCCC/C=C\C(C)(C)/C=C\CCCC(=O)O
inactive: locus YAL040C, strain CLN3, active compounds read low 1.02 | locus YCL061C, strain MRC1 (second series), active compounds read low 1.04 | locus YDR150W, strain NUM1, active compounds read low 1.01 | locus YDR363W, strain ESC2, active compounds read low 1.04 | locus YER002W, strain NOP16, active compounds read low 1.04 | locus YJR075W, strain HOC1, active compounds read low 1.02 | locus YMR263W, strain SAP30, active compounds read low 1.03 | locus YMR307W, strain GAS1, active compounds read low 0.974 | locus YNL128W, strain TEP1, active compounds read low 0.996 | locus YNL153C, strain GIM3, active compounds read low 0.967 | locus YNL175C, strain NOP13, active compounds read low 1.01 | locus YNL197C, strain WHI3, active compounds read low 0.985 | locus YNL224C, strain SQS1, active compounds read low 1 | locus YNL322C, strain KRE1, active compounds read low 1.02 | locus YOR083W, strain WHI5 (second series), active compounds read low 0.965 | locus YPL055C, strain LGE1, active compounds read low 1.08
